About 83,000 compounds went through this panel and 20% of them were active in at least one assay; those are over-represented in the sample as a whole.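 How to read the values: 0–100, growth inhibition (40 = 60% inhibited); 0, no net growth; -100 to 0, cell death (-40 = 40% of starting cells died; -100 = all dead).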 Unmarked numbers belong to inactive results. Calls of active or inactive are those of the source. How the source made its calls: active means growth percent below 10; inactive means the rest.

The text below walks through data of PubChem BioAssay (NCI).

Among the test systems are K-562 leukemia; MDA-MB-231 breast; RXF 393 renal; SF-268 CNS; SF-295 CNS; SF-539 CNS; UACC-257 melanoma; M14 melanoma; HCT-15 colon; HT29 colon; SNB-75 CNS; SNB-19 CNS; U251 CNS; PC-3 prostate; SK-MEL-5 melanoma; UACC-62 melanoma; LOX IMVI melanoma; SK-MEL-28 melanoma; SK-MEL-2 melanoma.
Holding throughout (assay): NCI-60 one-dose screen, 48 h (100 = growth as untreated, 0 = no growth, -100 = all killed)
Holding throughout (conditions): 10 µM

As to `CC(=O)/C(=C/c1ccccc1)C(=O)CC(C)C`, the growth was 41.5% with K-562 leukemia; 119% with MDA-MB-231 breast; 103% with RXF 393 renal; 95.3% in the experiment on SF-268 CNS; 102% with SF-295 CNS; 109% in the experiment on SF-539 CNS. Also, the growth was 89.6% with UACC-257 melanoma; 82.9% in the experiment with M14 melanoma; 76.1% in the experiment with HCT-15 colon; 74.4% in the experiment on HT29 colon; 91.4% in the experiment with SNB-75 CNS; 106% in the experiment with SNB-19 CNS. Also, the growth in the experiment with U251 CNS was 63.6%; with PC-3 prostate, 83.7%; in the experiment on SK-MEL-5 melanoma, 88.1%; with UACC-62 melanoma, 92.4%; in the experiment with LOX IMVI melanoma, -23% (active); with SK-MEL-28 melanoma, 95.6%. Further, in the experiment on SK-MEL-2 melanoma, the growth is 109%.

With `COc1ccc2c(c1)-c1c(c3cc(OC)ccc3n(CCN(C)C)c1=O)C2=O`, the growth with K-562 leukemia was 18.6%; in the experiment on MDA-MB-231 breast, 36.7%; in the experiment with RXF 393 renal it was 25.2%; in the experiment on SF-268 CNS, 22.1%; with SF-295 CNS, 7.07% (active); with SF-539 CNS it was 37.7%. In addition, the growth is 18.4% in the experiment on UACC-257 melanoma; 24% in the experiment on M14 melanoma; 21.9% in the experiment on HCT-15 colon; -63.4% (active) in the experiment with HT29 colon; -3.22% (active) in the experiment on SNB-75 CNS; 32.4% in the experiment with SNB-19 CNS. The growth was 20.3% in the experiment with U251 CNS; 21.5% with PC-3 prostate; 11.7% in the experiment on SK-MEL-5 melanoma; 36.9% in the experiment with UACC-62 melanoma; -67.9% (active) with LOX IMVI melanoma; 41.3% with SK-MEL-28 melanoma. Also, in the experiment on SK-MEL-2 melanoma, the growth was 14.4%.

In the case of `CN1c2ccccc2[C@]2(Cc3ccccc3)Cc3ccccc3N[C@H]12`, the growth in the experiment on K-562 leukemia was 92.1%; in the experiment with MDA-MB-231 breast, 97.5%; in the experiment on RXF 393 renal it was 112%; in the experiment with SF-268 CNS, 112%; with SF-295 CNS, 104%; in the experiment with SF-539 CNS, 105%. The growth in the experiment on UACC-257 melanoma is 111%; with M14 melanoma it was 104%; in the experiment with HCT-15 colon, 96.3%; in the experiment with HT29 colon, 86.9%; in the experiment on SNB-75 CNS, 89.6%; in the experiment with SNB-19 CNS it was 104%. Also, the growth in the experiment with U251 CNS is 106%; in the experiment with PC-3 prostate, 100%; in the experiment with SK-MEL-5 melanoma it was 108%; in the experiment on UACC-62 melanoma it was 87.5%; in the experiment on LOX IMVI melanoma, 104%; with SK-MEL-28 melanoma, 99.7%. Moreover, in the experiment with SK-MEL-2 melanoma, the growth was 95%.

On to `C=C(C(=O)c1ccccc1)C(NC(C)(C)C)c1ccccc1` (stereo not given), for which the growth in the experiment with K-562 leukemia is 4.27% (active); in the experiment on MDA-MB-231 breast, -11.3% (active); in the experiment with RXF 393 renal it was -56.1% (active); in the experiment with SF-268 CNS it was 7.85% (active); with SF-295 CNS, 110%; in the experiment on SF-539 CNS, -24.1% (active). Besides, the growth in the experiment on UACC-257 melanoma is -15.3% (active); with M14 melanoma, -33.6% (active); in the experiment with HCT-15 colon it was -48.7% (active); in the experiment on HT29 colon, -26.1% (active); in the experiment with SNB-75 CNS, 53.6%; in the experiment on SNB-19 CNS it was 80.8%. For the same compound, the growth in the experiment with PC-3 prostate was 5.45% (active); in the experiment on SK-MEL-5 melanoma, -25.6% (active); with UACC-62 melanoma it was 0.104% (active); with LOX IMVI melanoma it was -82.2% (active); in the experiment with SK-MEL-28 melanoma, 9.1% (active); in the experiment on SK-MEL-2 melanoma it was -13.9% (active).

As to `COc1cc2c(cc1OC)N(CCO)C1=C(C(=O)OC1)C2c1ccc(Cl)c(Cl)c1` (stereo not given), the growth with K-562 leukemia was 88.7%; in the experiment with MDA-MB-231 breast it was 96.8%; in the experiment with RXF 393 renal, 97.8%; with SF-268 CNS, 100%; in the experiment on SF-295 CNS, 103%; in the experiment on SF-539 CNS, 99.3%. In addition, the growth was 103% in the experiment with UACC-257 melanoma; 112% with M14 melanoma; 98.2% in the experiment on HCT-15 colon; 94% in the experiment with HT29 colon; 106% in the experiment with SNB-75 CNS; 98.3% in the experiment on SNB-19 CNS. The growth is 96.8% with U251 CNS; 99.2% with PC-3 prostate; 99.5% in the experiment on SK-MEL-5 melanoma; 95.9% in the experiment with LOX IMVI melanoma; 120% in the experiment on SK-MEL-28 melanoma.

`Cc1ncc(-c2ccoc2)c(NC2CCCCCC2)n1`: the growth in the experiment with K-562 leukemia was 106%; with MDA-MB-231 breast, 108%; in the experiment with RXF 393 renal, 113%; in the experiment with SF-268 CNS it was 98.9%; in the experiment on SF-295 CNS, 102%; in the experiment on SF-539 CNS it was 110%. Besides, the growth with UACC-257 melanoma was 96.4%; in the experiment with M14 melanoma, 101%; in the experiment with HCT-15 colon, 103%; in the experiment on HT29 colon it was 99.4%; in the experiment with SNB-75 CNS, 97%; with SNB-19 CNS, 105%. The growth is 105% with PC-3 prostate; 99.6% with SK-MEL-5 melanoma; 104% in the experiment on UACC-62 melanoma; 96.9% in the experiment on LOX IMVI melanoma; 128% with SK-MEL-28 melanoma.

Regarding `c1ccc2c(c1)oc1c3cccnc3ccc21`, the growth in the experiment with K-562 leukemia was 95.8%; in the experiment on MDA-MB-231 breast it was 87.7%; in the experiment with RXF 393 renal it was 94.4%; in the experiment on SF-268 CNS, 98.3%; in the experiment with SF-295 CNS it was 105%; in the experiment on SF-539 CNS, 88.1%. Moreover, the growth is 101% in the experiment with UACC-257 melanoma; 100% with M14 melanoma; 95.1% with HCT-15 colon; 95.8% in the experiment on HT29 colon; 70.1% in the experiment with SNB-75 CNS; 95.3% in the experiment with SNB-19 CNS. The growth was 97.9% in the experiment with U251 CNS; 79.3% in the experiment on PC-3 prostate; 96.7% with SK-MEL-5 melanoma; 92.8% in the experiment with UACC-62 melanoma; 87.1% in the experiment with LOX IMVI melanoma; 92.7% with SK-MEL-28 melanoma. In the experiment on SK-MEL-2 melanoma, the growth was 96.9%.

As for `O=c1cc(-c2ccccc2)[nH]n1-c1nc2ccccc2[nH]1`, the growth in the experiment on K-562 leukemia was 10.1%; in the experiment on MDA-MB-231 breast, 73%; in the experiment on RXF 393 renal, 52.2%; with SF-268 CNS, 60.2%; with SF-295 CNS it was 21.6%; in the experiment on SF-539 CNS, 47.6%. For the same compound, the growth was 75.6% with UACC-257 melanoma; 41.8% in the experiment with M14 melanoma; 30.7% in the experiment on HCT-15 colon; 87.1% in the experiment with HT29 colon; 64.4% with SNB-75 CNS; 53.1% in the experiment with SNB-19 CNS. Also, the growth with U251 CNS is 31.7%; in the experiment with PC-3 prostate, 56.6%; with SK-MEL-5 melanoma, 34.1%; in the experiment with UACC-62 melanoma, 36.5%; in the experiment with LOX IMVI melanoma it was 27.8%; in the experiment on SK-MEL-2 melanoma it was 68.5%.

Take `CCCCCC(=O)c1ccc(OCCCN2CCN(C(=O)OCC)CC2)cc1`: the growth is 66.4% in the experiment with K-562 leukemia; 99.5% with MDA-MB-231 breast; 102% with RXF 393 renal; 108% in the experiment on SF-268 CNS; 81.8% with SF-295 CNS; 104% in the experiment with SF-539 CNS. Further, the growth was 95.6% in the experiment with UACC-257 melanoma; 103% in the experiment with M14 melanoma; 85.1% in the experiment with HCT-15 colon; 102% in the experiment with HT29 colon; 102% with SNB-75 CNS; 95.9% in the experiment with SNB-19 CNS. In addition, the growth in the experiment with U251 CNS is 98.2%; with PC-3 prostate, 78.7%; in the experiment with SK-MEL-5 melanoma, 63.7%; with UACC-62 melanoma it was 87%; in the experiment on LOX IMVI melanoma, 81.7%; with SK-MEL-28 melanoma, 98.3%. The growth in the experiment with SK-MEL-2 melanoma was 85.5%.
